Test results as given in PubChem BioAssay AID720554 (ICCB-Longwood Screening Facility, Harvard Medical School, 2013).
Screen size: about 12,000 compounds; about 45 (0.4%) were called active. Rule as the data show it: active = inhibition mostly above about 83% (no sharp cut-off); inactive = mostly below about 52%. Only a selection was taken, and actives are over-represented in it overall.

Columns and labels:
[1] = BmaI1 acyl-homoserine lactone synthase inhibition – biochemical, fluorescence intensity, with counterscreen (AID 720554); settings: BmaI1 enzyme assay, measured here: counterscreen fluorescence % control, concentration not given here
[2] = tested on: acyl-homoserine lactone synthase BmaI1 (Burkholderia mallei ATCC 23344); assay: as above; settings: BmaI1 enzyme assay, stronger effect = higher value, concentration not given here

COc1ccccc1NC1CC(=O)N(c2cccc(Cl)c2)C1=O (configuration not stated)
inhibition [1]: 10.5%
inhibition [2]: 17.5% (inactive)

O=C(CSc1ncc(C(F)(F)F)cc1Cl)N1CCN(S(=O)(=O)c2ccccc2)CC1
inhibition [1]: -4%
inhibition [2]: 8.5% (inactive)

Cc1nc(N2CCCC2)sc1C(=O)c1oc2ccccc2c1C
inhibition [1]: 17%
inhibition [2]: 20% (inactive)

CNC(C)c1ccccc1 (configuration not stated)
inhibition [1]: -4.5%
inhibition [2]: -1.5% (inactive)

Cc1csc(SCC(=O)c2ccc(S(=O)(=O)N3CCCCC3)cc2)n1
inhibition [1]: 21.5%
inhibition [2]: 58.5% (inactive)

CN(C)C(=O)CN1C(=O)c2ccccc2S1(=O)=O
inhibition [1]: -3%
inhibition [2]: 2% (inactive)

CC(C)NC(=S)NNc1ccccc1C(F)(F)F
inhibition [1]: -31%
inhibition [2]: 14% (inactive)

COC(=O)c1ccc(-n2c(C)cc(C(=O)CN3C(=O)CN(C)C3=O)c2C)cc1
inhibition [1]: -4.5%
inhibition [2]: 9% (inactive)

O=S(=O)(c1ccc(N=C=S)cc1)N1CCOCC1
inhibition [1]: -3%
inhibition [2]: 13% (inactive)

CC(C)c1nc(C#N)c(NCc2cccnc2)o1
inhibition [1]: 16.5%
inhibition [2]: 31% (inactive)

Cc1cc(=O)[nH]c(NNC(=S)Nc2ccc(S(=O)(=O)N3CCOCC3)cc2)n1
inhibition [1]: 10%
inhibition [2]: 72% (inactive)

Nc1ccc(S(=O)(=O)c2ccc(N)cc2)cc1
inhibition [1]: 6%
inhibition [2]: -2.5% (inactive)

N[C@@H](C(=O)N[C@@H]1C(=O)N2C(C(=O)O)=C(CSc3cn[nH]n3)CS[C@H]12)c1ccc(O)cc1 (tested in a mixture with another compound)
inhibition [1]: 6%
inhibition [2]: 93% (active)

CN(C(=O)c1ccco1)C1(c2ccccc2Cl)CCCCC1=O (configuration not stated)
inhibition [1]: 5.5%
inhibition [2]: 9.5% (inactive)

Oc1ccc(/C=N/NC(=S)Nc2ccc(Cl)cc2Cl)c(O)c1O
inhibition [1]: 15.5%
inhibition [2]: 84% (active)

CCOC(=O)C(Sc1n[nH]c(N)n1)c1ccccc1 (configuration not stated)
inhibition [1]: 13.5%
inhibition [2]: 15.5% (inactive)

COc1ccccc1NC(=O)c1ccc(NC(=O)COC(=O)C2CCCO2)cc1 (configuration not stated)
inhibition [1]: -4.5%
inhibition [2]: -1.5% (inactive)

CN1/C(=C2\C=NN(C)P2(=S)N2CCCC2)C(C)(C)c2ccccc21 (configuration not stated)
inhibition [1]: 10%
inhibition [2]: 15% (inactive)

COc1ccc(OCC(=O)N2CC(C)CC(C)C2)cc1 (configuration not stated)
inhibition [1]: -8%
inhibition [2]: 7% (inactive)

Cn1c(CC(N)=S)nc2ccccc21
inhibition [1]: 17%
inhibition [2]: 92.5% (active)

Fc1ccccc1NC(=S)N/N=C/c1cn(-c2ccccc2)nc1-c1cc2ccccc2o1
inhibition [1]: 2.5%
inhibition [2]: 6% (inactive)

COc1ccccc1C(=O)CSc1cccc[n+]1[O-]
inhibition [1]: 10%
inhibition [2]: 57% (inactive)

Cc1ccc(NC(=O)Nc2ccc(N(C)C)cc2)cc1
inhibition [1]: 3.5%
inhibition [2]: 98.5% (active)

Cc1cc(C)nc(SCC(=O)OCCN2C(=O)c3ccccc3C2=O)n1
inhibition [1]: 9.5%
inhibition [2]: 18% (inactive)

c1ccc(CNC2=NCCCCC2)nc1
inhibition [1]: -13%
inhibition [2]: -8.5% (inactive)

CC1=C/C(=N\NC(=O)COc2ccc(C#N)cc2)CC(C)(C)C1
inhibition [1]: 2%
inhibition [2]: 9% (inactive)

COP1(=S)/C(=C2/N(C)c3ccccc3C2(C)C)C=NN1C (configuration not stated)
inhibition [1]: 6%
inhibition [2]: 88% (active)

O=C(COc1ncnc2ccc(Br)cc12)N1CCCCC1
inhibition [1]: 4.5%
inhibition [2]: 4.5% (inactive)

COc1ccc(NC(=O)COC(=O)C23CCC(=O)N2c2ccccc2S3)cc1 (configuration not stated)
inhibition [1]: 5%
inhibition [2]: -0.5% (inactive)

CC1Cc2ccccc2N1CC(=O)NCc1ccc2c(c1)OCO2 (configuration not stated)
inhibition [1]: -28%
inhibition [2]: 48% (inactive)

COc1cccc(N=C2NNC(C)=C(C(=O)N(C)C)S2)c1
inhibition [1]: 13.5%
inhibition [2]: 88.5% (active)

CC(C)CNCC(=O)Nc1ccc(S(N)(=O)=O)cc1
inhibition [1]: -1.5%
inhibition [2]: 6.5% (inactive)

CCCCn1ccnc1C(=O)c1ccc(S(=O)(=O)N2CCCC2)cc1
inhibition [1]: 1%
inhibition [2]: 8% (inactive)

CCn1c(Cn2cc(S(=O)(=O)N3CCCC3)ccc2=O)nc2cc(S(=O)(=O)N(C)C)ccc21
inhibition [1]: 1%
inhibition [2]: 8.5% (inactive)

Nn1cc(-c2ccccc2)[nH]c1=S
inhibition [1]: 52%
inhibition [2]: 104% (inactive)

COc1ccc(Br)cc1CN(C)CN1C(=O)C2CC=CCC2C1=O (configuration not stated)
inhibition [1]: 10.5%
inhibition [2]: 3.5% (inactive)

CC1=C(C(=O)O)N2C(=O)[C@@H](NC(=O)[C@H](N)c3ccccc3)[C@H]2SC1
inhibition [1]: 7.5%
inhibition [2]: -7% (inactive)

Cc1csc(=Nc2ccccc2F)n1/N=C/c1ccncc1
inhibition [1]: -3%
inhibition [2]: 89% (active)

Cc1ccc(SCC(=O)NC(=O)C(C)C)cc1C
inhibition [1]: 8%
inhibition [2]: 14.5% (inactive)

CN(C)S(=O)(=O)c1cccc(-c2nnc3n2CCCCC3)c1
inhibition [1]: -2%
inhibition [2]: -4.5% (inactive)

O=S1(=O)CCN2C=CSC2=N1
inhibition [1]: 11.5%
inhibition [2]: 17% (inactive)

COC(=O)c1cnc(N)s1
inhibition [1]: 5%
inhibition [2]: 17% (inactive)

NNc1nc(-c2ccccc2)c2cc(Br)ccc2n1
inhibition [1]: 16.5%
inhibition [2]: 91% (active)

O=C(CCc1nc2ccccc2c(=O)[nH]1)Nc1ccccc1C(=O)NC1CC1
inhibition [1]: 5.5%
inhibition [2]: 13.5% (inactive)

Nn1c(NNC(=O)c2ccccc2)nnc(-c2cccs2)c1=O
inhibition [1]: 11.5%
inhibition [2]: 92% (active)

CCOc1ccc(O)c(C=NC2CCCC2)c1
inhibition [1]: 2.5%
inhibition [2]: 2.5% (inactive)

Cc1csc(=O)n1CN1CCN(C(=O)C2COc3ccccc3O2)CC1 (configuration not stated)
inhibition [1]: 7.5%
inhibition [2]: 17.5% (inactive)

Cc1cc(SCC(=O)O)n2c(nc3ccccc32)c1C#N
inhibition [1]: 1%
inhibition [2]: 20% (inactive)

COC(=O)C1=C(C)NC(C)=C(C(=O)OC)C1C(=O)OCC(=O)Nc1cccc2nsnc12
inhibition [1]: -2%
inhibition [2]: -15% (inactive)

COc1cccc(CC(=O)Nc2cccc(OC)c2)c1
inhibition [1]: 2%
inhibition [2]: 8.5% (inactive)

COc1cccc(NC(=O)/C=N/O)c1
inhibition [1]: 19.5%
inhibition [2]: 37.5% (inactive)

O=C1NC(c2cccc(O)c2O)Nc2sc3c(c21)CCC3 (configuration not stated)
inhibition [1]: 19%
inhibition [2]: 83% (active)

Cc1ccc(C2=NN(C(=O)CSc3ccc4c(c3)OCCO4)C(c3ccco3)C2)cc1 (configuration not stated)
inhibition [1]: 0%
inhibition [2]: 7.5% (inactive)

COc1ccc(N2CCN(C(=S)Cc3ccccc3)CC2)cc1
inhibition [1]: 5%
inhibition [2]: 8.5% (inactive)

CCN(CC)S(=O)(=O)c1ccc2c(c1)nc(CCC(=O)N1CCN(c3ccccc3)CC1)n2CC
inhibition [1]: 10.5%
inhibition [2]: 17% (inactive)

CC(=O)NS(=O)(=O)c1ccc(N)cc1
inhibition [1]: 9.5%
inhibition [2]: -0.5% (inactive)

O=C(NCc1ccccc1)c1cccc(OCC(=O)N2CCOCC2)c1
inhibition [1]: -11%
inhibition [2]: -13.5% (inactive)

NC(=O)c1ccc(-c2ccccc2)o1
inhibition [1]: 40%
inhibition [2]: 20% (inactive)

NC(=S)Cc1nc2ccccc2[nH]1
inhibition [1]: 27%
inhibition [2]: 98% (active)

O=c1[nH]nc(-c2ccco2)o1
inhibition [1]: -7%
inhibition [2]: 96% (active)

COc1ccccc1/C=N/OCC(=O)NCc1ccc2c(c1)OCO2
inhibition [1]: 3.5%
inhibition [2]: 16.5% (inactive)
